Values joined by “and” are separate entries in the source; they are usually repeats but may differ in a detail not shown here. Identical values can stand only once. Records with an inconclusive call do not appear. A structure can be active in one record and inactive in another. Active and inactive are the calls of the source. Calls come from the whole dose curve; as a rule, active = well fitted curve in the direction sought with a large enough effect in the repeat runs; inconclusive = weak or mixed curves; inactive = no such curve, though single readings can be large; an effect the other way counts as inactive or inconclusive.
Experiments:
[1] = A CellTox Green Cytotoxicity Assay to monitor cytotoxicity in HEK293 cells - 40 hour (AID 1224871); note: nearly all actives have a fitted effect of over 45% in size; note: potency is the fitted concentration of half-maximal effect
Procedure, shortened: (§1)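 HEK293 cells premixed with CellTox Green dye were seeded at 600 cells/well and left 5 h at 37 C/5% CO2 before pin transfer of 23 nL compound in DMSO. Fluorescence from dye bound to dead-cell DNA was read during 40 h treatment.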

[2] = qHTS RealTime-Glo MT Cell Viability Assay in HEK293 cells - 16 hour (AID 1224872); note: nearly all actives have a fitted effect of over 50% in size; note: potency is the fitted concentration of half-maximal effect
Procedure, shortened: (§2)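 Nonlytic real-time viability readout: viable cells convert prosubstrate to NanoLuc substrate, giving luminescence proportional to live cell number. HEK293, 600 cells/well, compound added after 5 h, continuous culture at 37 C.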

[3] = qHTS RealTime-Glo MT Cell Viability Assay in HepG2 cells - 8 hour (AID 1224873); note: nearly all actives have a fitted effect of over 55% in size
Procedure, shortened: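 HepG2 cells mixed with RealTime-Glo MT reagents (NanoLuc plus cell-permeant prosubstrate) were seeded at 600 cells/well, incubated 5 h at 37 C/5% CO2, then pinned with compounds in DMSO; nonlytic luminescence tracked viability during 40 h treatment.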

[4] = qHTS RealTime-Glo MT Cell Viability Assay in HEK293 cells - 40 hour (AID 1224874); settings: RealTime-Glo luminescence; max response: stronger effect = lower value; note: nearly all actives have a fitted effect of over 50% in size; note: potency is the fitted concentration of half-maximal effect
Procedure, shortened: (§3)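 HEK293 cells mixed with RealTime-Glo reagents (NanoLuc plus cell-permeant prosubstrate) at 600 cells/well, preincubated 5 h at 37 C/5% CO2, then given 23 nL compound in DMSO. Nonlytic luminescence from viable cells was read at 0, 8, 16, 24, 32 and 40 h.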

[5] = A CellTox Green Cytotoxicity Assay to monitor cytotoxicity in HEK293 cells - 24 hour (AID 1224875); note: series mostly up to about 77 µM; nearly all actives have a fitted effect of over 45% in size
Procedure, shortened: as §1

[6] = A CellTox Green Cytotoxicity Assay to monitor cytotoxicity in HepG2 cells - 16 hour (AID 1224876); note: nearly all actives have a fitted effect of over 45% in size
Procedure, shortened: (§4)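 HepG2 cells were seeded together with the CellTox Green dye at 600 cells/well, left 5 h at 37 C/5% CO2, then given compounds in DMSO. Fluorescence from dye bound to dead-cell DNA was read repeatedly over 40 h of treatment at 37 C.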

[7] = qHTS RealTime-Glo MT Cell Viability Assay in HepG2 cells - 32 hour (AID 1224877); note: nearly all actives have a fitted effect of over 55% in size
Procedure, shortened: (§5)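 Luminescence read-out: viable HepG2 cells reduce a prosubstrate to a NanoLuc substrate, giving a signal proportional to live cell number. Reads taken at 0, 8, 16, 24, 32 and 40 h of compound exposure at 37 C.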

[8] = A CellTox Green Cytotoxicity Assay to monitor cytotoxicity in HepG2 cells - 24 hour (AID 1224878); note: nearly all actives have a fitted effect of over 45% in size
Procedure, shortened: as §4

[9] = A CellTox Green Cytotoxicity Assay to monitor cytotoxicity in HepG2 cells - 40 hour (AID 1224879); note: nearly all actives have a fitted effect of over 40% in size
Procedure, shortened: as §4

[10] = qHTS RealTime-Glo MT Cell Viability Assay in HEK293 cells - 0 hour (AID 1224880); note: nearly all actives have a fitted effect of over 45% in size; note: potency is the fitted concentration of half-maximal effect
Procedure, shortened: as §3

[11] = A CellTox Green Cytotoxicity Assay to monitor cytotoxicity in HEK293 cells - 32 hour (AID 1224881); note: nearly all actives have a fitted effect of over 40% in size
Procedure, shortened: as §1

[12] = A CellTox Green Cytotoxicity Assay to monitor cytotoxicity in HepG2 cells - 0 hour (AID 1224882); note: nearly all actives have a fitted effect of over 35% in size
Procedure, shortened: as §4

[13] = A CellTox Green Cytotoxicity Assay to monitor cytotoxicity in HepG2 cells - 32 hour (AID 1224883); note: nearly all actives have a fitted effect of over 50% in size
Procedure, shortened: as §4

[14] = A CellTox Green Cytotoxicity Assay to monitor cytotoxicity in HEK293 cells - 8 hour (AID 1224884); note: nearly all actives have a fitted effect of over 35% in size
Procedure, shortened: as §1

[15] = qHTS RealTime-Glo MT Cell Viability Assay in HepG2 cells - 16 hour (AID 1224885); note: nearly all actives have a fitted effect of over 50% in size
Procedure, shortened: as §5

[16] = qHTS RealTime-Glo MT Cell Viability Assay in HEK293 cells - 24 hour (AID 1224886); note: nearly all actives have a fitted effect of over 50% in size; note: potency is the fitted concentration of half-maximal effect
Procedure, shortened: as §2

[17] = qHTS RealTime-Glo MT Cell Viability Assay in HEK293 cells - 8 hour (AID 1224887); note: nearly all actives have a fitted effect of over 50% in size; note: potency is the fitted concentration of half-maximal effect
Procedure, shortened: as §3

[18] = A CellTox Green Cytotoxicity Assay to monitor cytotoxicity in HEK293 cells - 16 hour (AID 1224888); note: nearly all actives have a fitted effect of over 35% in size
Procedure, shortened: as §1

[19] = qHTS RealTime-Glo MT Cell Viability Assay in HepG2 cells - 0 hour (AID 1224889); note: nearly all actives have a fitted effect of over 50% in size; note: potency is the fitted concentration of half-maximal effect
Procedure, shortened: as §5

[20] = A CellTox Green Cytotoxicity Assay to monitor cytotoxicity in HepG2 cells - 8 hour (AID 1224890); note: nearly all actives have a fitted effect of over 45% in size
Procedure, shortened: as §4
% is set by controls: 0 for no effect and ±100 for the full control effect.

CN(C)C
inactive: Potency [1] | Potency [2] | Potency [3] | max response [4] 3.08% and -9.36% | Potency [5] | Potency [6] | Potency [7] | Potency [8] | Potency [9] | Potency [10] | Potency [11] | Potency [12] | Potency [13] | Potency [14] | Potency [15] | Potency [16] | Potency [17] | Potency [18] | Potency [19] | Potency [20]

CN(C)/N=N/c1nc[nH]c1C(N)=O
inactive: Potency [1] | Potency [2] | Potency [3] | max response [4] -18.2% and -3.15% | Potency [5] | Potency [6] | Potency [7] | Potency [8] | Potency [9] | Potency [10] | Potency [11] | Potency [12] | Potency [13] | Potency [14] | Potency [15] | Potency [16] | Potency [17] | Potency [18] | Potency [19] | Potency [20]

OC[C@H]1O[C@@H]2O[C@H]3[C@H](O)[C@@H](O)[C@@H](O[C@H]4[C@H](O)[C@@H](O)[C@@H](O[C@H]5[C@H](O)[C@@H](O)[C@@H](O[C@H]6[C@H](O)[C@@H](O)[C@@H](O[C@H]7[C@H](O)[C@@H](O)[C@@H](O[C@H]1[C@H](O)[C@H]2O)O[C@@H]7CO)O[C@@H]6CO)O[C@@H]5CO)O[C@@H]4CO)O[C@@H]3CO
inactive: Potency [1] | Potency [2] | Potency [3] | max response [4] -4.99% and 23.3% | Potency [5] | Potency [6] | Potency [7] | Potency [8] | Potency [9] | Potency [10] | Potency [11] | Potency [12] | Potency [13] | Potency [14] | Potency [15] | Potency [16] | Potency [17] | Potency [18] | Potency [19] | Potency [20]

CC/C=C\C/C=C\C/C=C\CCCCCCCC(=O)O
inactive: Potency [1] | Potency [2] | Potency [3] | max response [4] -5.49% and 15.2% | Potency [5] | Potency [6] | Potency [7] | Potency [8] | Potency [9] | Potency [10] | Potency [11] | Potency [12] | Potency [13] | Potency [14] | Potency [15] | Potency [16] | Potency [17] | Potency [18] | Potency [19] | Potency [20]

CC(C)(C)c1cccc(C(C)(C)C)c1O
24 µM (active) and inactive: Potency [16]
38 µM (active) and inactive: Potency [2]
inactive: Potency [3] | max response [4] 1.57% | Potency [6] | Potency [7] | Potency [8] | Potency [9] | Potency [10] | Potency [12] | Potency [13] | Potency [14] | Potency [15] | Potency [18] | Potency [19] | Potency [20]
active: Potency [4] 21.4 µM
47.9 µM (active) and inactive: Potency [1] | Potency [17]

CCCCCC1C(=O)CCC1CC(=O)OC (centres undefined)
inactive: Potency [1] | Potency [2] | Potency [3] | max response [4] 0.863% and -10.7% | Potency [5] | Potency [6] | Potency [7] | Potency [8] | Potency [9] | Potency [10] | Potency [11] | Potency [12] | Potency [13] | Potency [14] | Potency [15] | Potency [16] | Potency [17] | Potency [18] | Potency [19] | Potency [20]

CCCCCCCCCCC(CO)CCCCCCCC (centres undefined)
inactive: Potency [1] | Potency [2] | Potency [3] | max response [4] 5.36% and 2.58% | Potency [5] | Potency [6] | Potency [7] | Potency [8] | Potency [9] | Potency [10] | Potency [11] | Potency [12] | Potency [13] | Potency [14] | Potency [15] | Potency [16] | Potency [17] | Potency [18] | Potency [19] | Potency [20]

CC(=O)[C@@]1(O)CC[C@H]2[C@@H]3C[C@H](C)C4=CC(=O)C=C[C@]4(C)[C@@]3(F)[C@@H](O)C[C@@]21C
active: Potency [4] 19.5 µM | Potency [10] 5.49 µM and 3.01 µM | Potency [19] 347 nM and 1.34 µM
inactive: Potency [1] | Potency [3] | max response [4] -3.14% | Potency [5] | Potency [6] | Potency [7] | Potency [8] | Potency [9] | Potency [12] | Potency [13] | Potency [14] | Potency [15] | Potency [17] | Potency [18] | Potency [20]
27.5 µM (active) and inactive: Potency [16]
38.9 µM (active) and inactive: Potency [2]

FC(F)(F)C(Cl)Br (centres undefined)
inactive: Potency [1] | Potency [2] | Potency [3] | max response [4] -4.81% and 5.64% | Potency [5] | Potency [6] | Potency [7] | Potency [8] | Potency [9] | Potency [10] | Potency [11] | Potency [12] | Potency [13] | Potency [14] | Potency [15] | Potency [16] | Potency [17] | Potency [18] | Potency [19] | Potency [20]

Cc1ccc(N)c([N+](=O)[O-])c1
inactive: Potency [1] | Potency [2] | Potency [3] | max response [4] 2.67% and 2.77% | Potency [5] | Potency [6] | Potency [7] | Potency [8] | Potency [9] | Potency [10] | Potency [11] | Potency [12] | Potency [13] | Potency [14] | Potency [15] | Potency [16] | Potency [17] | Potency [18] | Potency [19] | Potency [20]

Reference: PubChem BioAssay (Tox21)
